# Results taken from PubChem BioAssay AID504895 (National Center for Advancing Translational Sciences (NCATS), 2011).
# Records with an inconclusive call do not appear. Calls of active or inactive are those of the source. The call rests on the fitted dose curve; in most records, active means well fitted curve in the direction sought with a large enough effect; inconclusive means small, poorly fitted or top-dose-only effect, or another doubt; inactive means no such curve, though single readings can be large or run the other way.
# Biological target: Protein phosphatase EYA2 (Homo sapiens) (UniProt O00167)
# Sequence (O00167 whole entry, looked up): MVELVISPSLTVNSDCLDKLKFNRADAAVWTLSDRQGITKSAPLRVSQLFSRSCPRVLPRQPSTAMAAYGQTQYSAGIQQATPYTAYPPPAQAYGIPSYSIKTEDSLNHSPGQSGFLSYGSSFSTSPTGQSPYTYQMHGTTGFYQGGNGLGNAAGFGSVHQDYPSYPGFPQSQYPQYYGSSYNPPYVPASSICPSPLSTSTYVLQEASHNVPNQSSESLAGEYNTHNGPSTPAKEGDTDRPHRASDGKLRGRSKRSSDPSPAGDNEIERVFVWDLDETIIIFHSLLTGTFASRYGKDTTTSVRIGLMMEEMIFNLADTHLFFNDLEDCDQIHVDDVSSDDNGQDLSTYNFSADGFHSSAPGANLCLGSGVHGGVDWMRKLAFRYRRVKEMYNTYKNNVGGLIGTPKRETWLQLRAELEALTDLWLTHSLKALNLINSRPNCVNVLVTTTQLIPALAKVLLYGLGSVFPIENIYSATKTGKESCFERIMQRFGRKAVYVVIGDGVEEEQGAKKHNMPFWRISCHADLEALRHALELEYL
# Assay: Inhibitors of Eya2ED: Hit Confirmation in Primary Screen
# Details: Recombinant Eya2ED, OMFP fluorescence phosphatase assay; series mostly up to 76.9 µM
# Source text: The Eya proteins (Eya1-4) were originally identified as essential co-activators of the Six1 transcription factor. […] Knockdown of Six1 decreases cancer cell proliferation and metastases in several different cancer models. […] A fluorescence-based HTS assay has been perfomed against the Molecular Libraries Small Molecule Repository (MLSMR) and has the AID 488837 in this database. After completion of the primary screen, hits were re-ordered and tested again in the primary screen in a 12 point titration. NIH Chemical Genomics Center [NCGC] NIH Molecular Libraries Probe Centers Network [MLPCN] MLPCN Grant: DA030559-01 Assay Submitter (PI): Rui Zhao, University of Colorado, Denver
# The Eya2 enzyme was kindly provided by the laboratory of Dr. Rui Zhao. The 3-O-methyl-fluorescein phosphate (OMFP) substrate and all buffer reagents were purchased from Sigma Aldrich. qHTS Assay Setup: 1. Buffer- 50 mM HEPES pH 7.5, 50 mM NaCl, 5 uM MgCl2, 0.05% BSA, 1 mM DTT. 2. OMFP Stock- 10 mM solution prepared in 100% DMSO and stored in single use aliquots at -20C. Assay Procedure- 1. Dispense 1.5 ul per well of Eya2 at 0.2 uM in black medium binding 1536 well Greiner plate 2. Transfer 23 nl of compound and control compound (EGTA) to plate 3. Incubate at ambient for 10 minutes 4. Dispense 1.5 ul per well of OMFP at 50 uM 5. Incubate at ambient for 10 minutes 6. Read on ViewLux using Excitation = 485 nm, Emission = 525 nm
row,Compound,outcome
1,Cn1c(O)c(/C=N/NC(=O)c2ccncc2)c(=O)n(C)c1=S,inactive
2,O=C(O)C1C2CCC(O2)C1C(=O)Nc1cccc(Br)c1 (stereo not given),inactive
3,O=[N+]([O-])c1ccc(N2CCCC2)c2ccncc12,inactive
4,CCOC(=O)c1ccc(N=C(CC)c2c(O)n(C)c(=O)n(C)c2=O)cc1,inactive
5,O=c1[nH]c(=O)n(C2CCCCC2)c(O)c1C1NCCc2ccccc21 (stereo not given),inactive
